# Test results published in PubChem BioAssay AID1159580 (chemical genetic matrix, 2015).
# The whole screen tested about 5,500 compounds, of which about 2,000 (36%) were called active. Another 18% or so got no clear call; they are omitted. Cut-off read from the data, not from the text of the source: active = normalized growth mostly below about 0.91 (no sharp cut-off); inconclusive = no clear call, values can overlap the other calls; inactive = mostly above about 0.92. The list shows a part of the results.
# Assay: chemical genetic growth profiling, strain panel (AID 1159580);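 note: tested at 20 µM; growth read once vehicle control cultures reached saturation at 30 °C; 1 = growth at the plate median or of vehicle wells; lower values mean less growth of the strain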
# Conditions: growth OD
smiles,measurement,setting,value
CCN(CC)CCOc1ccc(/C(=C(\Cl)c2ccccc2)c2ccccc2)cc1,normalized growth,"S. cerevisiae deletion strains, locus YKL009W, strain mrt4, stronger effect = lower value",0.917 (inactive)
same,normalized growth,"S. cerevisiae deletion strains, locus YKL068W, stronger effect = lower value",1.01 (inactive)
same,normalized growth,"S. cerevisiae deletion strains, locus YKL160W, strain elf1, stronger effect = lower value",0.195 (active)
same,normalized growth,"S. cerevisiae deletion strains, locus YKL190W, strain CNB1, stronger effect = lower value",0.0469 (active)
same,normalized growth,"S. cerevisiae deletion strains, locus YKR001C, strain vps1, stronger effect = lower value",0.0607 (active)
same,normalized growth,"S. cerevisiae deletion strains, locus YKR026C, strain gcn3, stronger effect = lower value",0.209 (active)
same,normalized growth,"S. cerevisiae deletion strains, locus YKR091W, strain srl3, stronger effect = lower value",0.171 (active)
same,normalized growth,"S. cerevisiae deletion strains, locus YLL001W, strain dnm1, stronger effect = lower value",0.108 (active)
same,normalized growth,"S. cerevisiae deletion strains, locus YLL026W, stronger effect = lower value",0.0855 (active)
same,normalized growth,"S. cerevisiae deletion strains, locus YLL041C, strain sdh2, stronger effect = lower value",0.129 (active)
same,normalized growth,"S. cerevisiae deletion strains, locus YLR027C, strain aat2, stronger effect = lower value",0.093 (active)
same,normalized growth,"S. cerevisiae deletion strains, locus YLR039C, strain RIC1, stronger effect = lower value",0.099 (active)
same,normalized growth,"S. cerevisiae deletion strains, locus YLR058C, strain SHM2, stronger effect = lower value",0.0491 (active)
same,normalized growth,"S. cerevisiae deletion strains, locus YLR102C, strain apc9, stronger effect = lower value",0.0621 (active)
same,normalized growth,"S. cerevisiae deletion strains, locus YLR113W, strain HOG1, stronger effect = lower value",0.925 (inactive)
same,normalized growth,"S. cerevisiae deletion strains, locus YLR221C, strain rsa3, stronger effect = lower value",0.104 (active)
same,normalized growth,"S. cerevisiae deletion strains, locus YLR258W, strain gsy2, stronger effect = lower value",0.0916 (active)
same,normalized growth,"S. cerevisiae deletion strains, locus YLR262C, strain YPT6 (second series), stronger effect = lower value",0.933 (inactive)
same,normalized growth,"S. cerevisiae deletion strains, locus YLR262C, strain YPT6, stronger effect = lower value",0.1 (active)
same,normalized growth,"S. cerevisiae deletion strains, locus YLR268W, strain sec22, stronger effect = lower value",0.0697 (active)
same,normalized growth,"S. cerevisiae deletion strains, locus YLR320W, strain mms22, stronger effect = lower value",0.182 (active)
same,normalized growth,"S. cerevisiae deletion strains, locus YLR330W, strain CHS5, stronger effect = lower value",0.0524 (active)
same,normalized growth,"S. cerevisiae deletion strains, locus YLR342W, strain FKS1 (second series), stronger effect = lower value",0.066 (active)
same,normalized growth,"S. cerevisiae deletion strains, locus YLR342W, strain FKS1, stronger effect = lower value",0.156 (active)
same,normalized growth,"S. cerevisiae deletion strains, locus YLR357W, strain rsc2, stronger effect = lower value",0.175 (active)
same,normalized growth,"S. cerevisiae deletion strains, locus YLR370C, strain arc18, stronger effect = lower value",0.0727 (active)
same,normalized growth,"S. cerevisiae deletion strains, locus YLR371W, strain rom2, stronger effect = lower value",0.0621 (active)
same,normalized growth,"S. cerevisiae deletion strains, locus YLR384C, strain iki3, stronger effect = lower value",0.714 (active)
same,normalized growth,"S. cerevisiae deletion strains, locus YLR418C, strain cdc73, stronger effect = lower value",0.0928 (active)
same,normalized growth,"S. cerevisiae deletion strains, locus YML016C, strain PPZ1, stronger effect = lower value",0.0474 (active)
same,normalized growth,"S. cerevisiae deletion strains, locus YML032C, strain rad52, stronger effect = lower value",0.0749 (active)
same,normalized growth,"S. cerevisiae deletion strains, locus YML120C, strain ndi1, stronger effect = lower value",0.121 (active)
same,normalized growth,"S. cerevisiae deletion strains, locus YML124C, strain tub3, stronger effect = lower value",0.0612 (active)
same,normalized growth,"S. cerevisiae deletion strains, locus YMR058W, strain fet3, stronger effect = lower value",0.0872 (active)
same,normalized growth,"S. cerevisiae deletion strains, locus YMR078C, strain ctf18, stronger effect = lower value",0.0745 (active)
same,normalized growth,"S. cerevisiae deletion strains, locus YMR125W, strain sto1, stronger effect = lower value",0.17 (active)
same,normalized growth,"S. cerevisiae deletion strains, locus YMR129W, stronger effect = lower value",0.129 (active)
same,normalized growth,"S. cerevisiae deletion strains, locus YMR205C, strain PFK2, stronger effect = lower value",0.145 (active)
same,normalized growth,"S. cerevisiae deletion strains, locus YMR223W, strain ubp8, stronger effect = lower value",0.0648 (active)
same,normalized growth,"S. cerevisiae deletion strains, locus YMR231W, strain pep5, stronger effect = lower value",0.0748 (active)
same,normalized growth,"S. cerevisiae deletion strains, locus YMR263W, strain SAP30, stronger effect = lower value",0.0606 (active)
same,normalized growth,"S. cerevisiae deletion strains, locus YMR307W, strain GAS1, stronger effect = lower value",0.123 (active)
same,normalized growth,"S. cerevisiae deletion strains, locus YNL067W, strain RPL9B, stronger effect = lower value",0.0497 (active)
same,normalized growth,"S. cerevisiae deletion strains, locus YNL071W, strain lat1, stronger effect = lower value",0.14 (active)
same,normalized growth,"S. cerevisiae deletion strains, locus YNL128W, strain TEP1, stronger effect = lower value",0.0656 (active)
same,normalized growth,"S. cerevisiae deletion strains, locus YNL183C, strain NPR1, stronger effect = lower value",0.92 (inactive)
same,normalized growth,"S. cerevisiae deletion strains, locus YNL209W, strain ssb2, stronger effect = lower value",0.126 (active)
same,normalized growth,"S. cerevisiae deletion strains, locus YNL233W, strain BNI4, stronger effect = lower value",0.057 (active)
same,normalized growth,"S. cerevisiae deletion strains, locus YNL248C, strain rpa49, stronger effect = lower value",0.191 (active)
same,normalized growth,"S. cerevisiae deletion strains, locus YNL250W, strain rad50, stronger effect = lower value",0.922 (inactive)
same,normalized growth,"S. cerevisiae deletion strains, locus YNL271C, strain bni1, stronger effect = lower value",0.962 (inactive)
same,normalized growth,"S. cerevisiae deletion strains, locus YNL298W, strain CLA4, stronger effect = lower value",0.914 (inactive)
same,normalized growth,"S. cerevisiae deletion strains, locus YNL307C, strain MCK1, stronger effect = lower value",0.0652 (active)
same,normalized growth,"S. cerevisiae deletion strains, locus YNL322C, strain KRE1 (second series), stronger effect = lower value",1.02 (inactive)
same,normalized growth,"S. cerevisiae deletion strains, locus YNL322C, strain KRE1, stronger effect = lower value",0.0484 (active)
same,normalized growth,"S. cerevisiae deletion strains, locus YNR049C, strain mso1, stronger effect = lower value",0.0907 (active)
same,normalized growth,"S. cerevisiae deletion strains, locus YNR052C, strain pop2, stronger effect = lower value",0.0587 (active)
same,normalized growth,"S. cerevisiae deletion strains, locus YOL006C, strain TOP1, stronger effect = lower value",0.117 (active)
same,normalized growth,"S. cerevisiae deletion strains, locus YOL147C, strain pex11, stronger effect = lower value",0.0607 (active)
same,normalized growth,"S. cerevisiae deletion strains, locus YOR001W, strain rrp6, stronger effect = lower value",0.337 (active)
same,normalized growth,"S. cerevisiae deletion strains, locus YOR061W, strain CKA2, stronger effect = lower value",0.0462 (active)
same,normalized growth,"S. cerevisiae deletion strains, locus YOR069W, strain VPS5, stronger effect = lower value",0.0488 (active)
same,normalized growth,"S. cerevisiae deletion strains, locus YOR070C, strain gyp1, stronger effect = lower value",0.0639 (active)
same,normalized growth,"S. cerevisiae deletion strains, locus YOR080W, strain dia2, stronger effect = lower value",0.289 (active)
same,normalized growth,"S. cerevisiae deletion strains, locus YOR083W, strain WHI5, stronger effect = lower value",0.102 (active)
same,normalized growth,"S. cerevisiae deletion strains, locus YOR106W, strain vam3, stronger effect = lower value",0.0804 (active)
same,normalized growth,"S. cerevisiae deletion strains, locus YOR136W, strain idh2, stronger effect = lower value",0.0748 (active)
same,normalized growth,"S. cerevisiae deletion strains, locus YOR144C, strain elg1, stronger effect = lower value",0.0617 (active)
same,normalized growth,"S. cerevisiae deletion strains, locus YOR184W, strain ser1, stronger effect = lower value",0.0757 (active)
same,normalized growth,"S. cerevisiae deletion strains, locus YOR231W, strain MKK1, stronger effect = lower value",0.946 (inactive)
same,normalized growth,"S. cerevisiae deletion strains, locus YOR265W, strain rbl2, stronger effect = lower value",0.0762 (active)
same,normalized growth,"S. cerevisiae deletion strains, locus YOR270C, strain vph1, stronger effect = lower value",0.0899 (active)
same,normalized growth,"S. cerevisiae deletion strains, locus YOR290C, strain snf2, stronger effect = lower value",0.112 (active)
same,normalized growth,"S. cerevisiae deletion strains, locus YOR316C, strain cot1, stronger effect = lower value",0.0599 (active)
same,normalized growth,"S. cerevisiae deletion strains, locus YPL051W, strain arl3, stronger effect = lower value",0.303 (active)
same,normalized growth,"S. cerevisiae deletion strains, locus YPL055C, strain LGE1, stronger effect = lower value",0.0709 (active)
same,normalized growth,"S. cerevisiae deletion strains, locus YPL078C, strain atp4, stronger effect = lower value",0.232 (active)
same,normalized growth,"S. cerevisiae deletion strains, locus YPL106C, strain sse1, stronger effect = lower value",0.136 (active)
same,normalized growth,"S. cerevisiae deletion strains, locus YPL240C, strain hsp82, stronger effect = lower value",0.0981 (active)
same,normalized growth,"S. cerevisiae deletion strains, locus YPL241C, strain CIN2, stronger effect = lower value",0.0508 (active)
same,normalized growth,"S. cerevisiae deletion strains, locus YPL256C, strain CLN2, stronger effect = lower value",0.939 (inactive)
same,normalized growth,"S. cerevisiae deletion strains, locus YPR119W, strain clb2, stronger effect = lower value",0.067 (active)
same,normalized growth,"S. cerevisiae deletion strains, locus YPR141C, strain kar3, stronger effect = lower value",1.03 (inactive)
same,normalized growth,"S. cerevisiae deletion strains, locus YPR163C, strain tif3, stronger effect = lower value",0.0698 (active)
same,normalized growth,"S. cerevisiae deletion strains, locus YPR167C, strain met16, stronger effect = lower value",0.0645 (active)
same,normalized growth,"S. cerevisiae deletion strains, strain wtn01, stronger effect = lower value",0.0644 (active)
same,normalized growth,"S. cerevisiae strains, strain wild type, stronger effect = lower value",0.0486 (active)
